Rows were chosen to be rich in hits. Some 5.7% of all compounds tested hit in one or more screens of this group.
TGFb inhibitor: inhibitors of TGF-b signaling. HepG2 CAGA-GFP TGF-b/SMAD3 reporter, GFP fluorescence, 18 h; TGF-beta stimulated, 500 pg/mL final. 410,000 tested, 1.2% active. Potency, µM (doses to about 46.1 µM), for inactives: at the top dose activity, negative = inhibition, hits mostly inhibitors; further: potency means the concentration at half of the fitted maximal effect; on the % scale 0 is the no-effect control and ±100 the full control effect; nearly all actives have a fitted effect of over 65% in size
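HEPG2 CAGA-GFP, 1000 cells/well; 2 h settle, 37 C; cpd via pin tool; TGF-b 500 pg/mL final; 18 h, 37 C; GFP imaging ex488/em500-530; %Activity normalised to -TGF-b and +DMSO controls; CRC fit, curve class.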
HepG2 tox: HepG2 cytotoxicity, counter-screen for TGF-b inhibitors. HepG2 CAGA-GFP viability, ATP luminescence, 18 h. Potency, µM (titrated, usually from 46.1 µM), without a hit: at the top dose activity change, negative = cytotoxicity, actives largely listed as cytotoxic. 410,000 tested, 0.76% active. AID 588856; further: potency means the concentration at half of the fitted maximal effect
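HepG2 CAGA-GFP cells (1000/well, DMEM with 1% FBS) received compound, then TGF-beta at 500 pg/mL final, and were incubated 18 hours at 37 degrees C. Viability was read by CellTiter-Glo luminescence. Media-only wells were set as complete cell-killing and DMSO as no toxicity.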
ATXN2 expr inh: ATXN2 expression inhibition. HEK-293 ATXN2-luciferase reporter, luminescence, 24 h. Potency, µM (top dose mostly 57 µM), for the others: top-dose activity change, negative = inhibition, hits mostly inhibitors. 360,000 tested, 0.72% active; further: potency means the concentration at half of the fitted maximal effect; on the % scale 0 is the no-effect control and ±100 the full control effect; nearly all actives have a fitted effect of over 55% in size
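ATXN2-luciferase reporter cells (luciferase flanked by upstream and downstream ATXN2 gene portions) were treated 24 h at 37 °C with compounds at up to 57 uM. SteadyGlo luminescence gave expression; GF-AFC fluorescence gave viability.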
IL-1B inflam inh: blocks inflammasome-driven IL-1 beta release; THP-1 LPS/ATP IL-1B secretion, AlphaLISA, 16 h; active compounds read low; activity change, % at 57.5 µM; 360,000 tested, 4.7% active; in the data active means activity change below about -50%; inconclusive means mostly about -30% to -49%; further: on the % scale 0 is the no-effect control and ±100 the full control effect
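THP-1 cells pretreated 1 hr with compounds (up to 57.5 uM final), then stimulated with LPS (250 ng/mL final) plus ATP (1.25 mM final); secreted IL-1B measured by AlphaLISA after 16 hr, decreased signal indicating inhibition.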
ATXN viability: viability counter-screen for ATXN expression inhibitors; S2 cells (HEK-293 line with an ATXN2-luciferase reporter) viability, CellTiter-Fluor protease fluorescence, 24 h; 400,000 tested, 0.49% active; Potency, µM (series often up to 56.7 µM), actives largely listed as cytotoxic; further: potency means the concentration at half of the fitted maximal effect; nearly all actives have a fitted effect of over 40% in size
* marks the source's active call; other numbers are inactive results; i = inactive; ? = inconclusive; . = no result shown; [ ] = another dose, or the depositor's remark. Unless noted, the call rests on the fitted dose curve; in most records, active means well fitted curve in the direction sought with a large enough effect; inconclusive means small, poorly fitted or top-dose-only effect, or another doubt; inactive means no such curve, though single readings can be large; an effect the other way counts as inactive or inconclusive.

SMILES | TGFb inhibitor | HepG2 tox | ATXN2 expr inh | IL-1B inflam inh | ATXN viability
N#Cc1ccc(Nc2nc(-c3ccc(O)cc3O)cs2)cc1C(F)(F)F | ? | -110% | 25µM* | -101* | 22µM*
COC(=O)c1ccc(-n2c(C)cc(C(=O)CCl)c2C)cc1 | 20µM* | 13µM* | 15µM* | -99* | 30µM*
NC(=O)c1cccc(Nc2nc(C(N)Cc3ccc(C(F)(F)F)cc3)cs2)n1 (centres undefined) | ? | -103% | 28µM* | -28 | ?
Cc1nc2n(c(=O)c1CCN1CCC(c3noc4cc(F)ccc34)CC1)CCC[C@H]2O | . | . | -11%[25.6 µM] | . | i
Cc1ccc(S/C=C\C(=O)c2ccccc2)cc1 | ? | -9% | ? | -103* | 22µM*
Cc1nc2nc(C)n(CCN3CCOCC3)c(=O)c2c(-c2cccc([N+](=O)[O-])c2)c1C(=O)CCCCCCCCCCN1CCC(c2ccccc2)(c2ccccc2)CC1 | 7.1µM* | 11µM* | ? | -99* | .
O=C(c1ccc2c(c1)CCN2S(=O)(=O)c1ccc(Cl)cc1)N1CCN(c2ccc(F)cc2)CC1 | ? | -18% | -21% | . | ?
CCC1CN(C(=O)Nc2ccc(Br)cc2F)c2ccccc2S1 (centres undefined) | 0% | -6% | . | . | .
O=C(c1ccccc1)C(I)(I)N1CCOCC1 | 11% | -6% | . | . | .
Cc1ccc(N(CC(=O)NCc2ccco2)C(=O)CNS(=O)(=O)c2ccc(F)cc2)c(C)c1 | -1% | 2% | -5% | -95* | i
O=C(c1cc2ccccc2oc1=O)N(c1ccccc1)C1C=CS(=O)(=O)C1 (centres undefined) | -2% | 16% | 17% | -54* | i
CCCc1ccc2oc(C(=O)NCCN3CCCC(O)C3)c(C)c2c1 (centres undefined) | 4% | -17% | 41% | -66* | i
O=C1/C(=C\c2cccnc2)Sc2ccccc21 | -5% | -39% | 18% | -26 | i
CCOC(=O)c1c(C)[nH]c(C)c1C(=O)COC(=O)/C=C/c1ccc(OC(F)F)cc1 | ? | -10% | -9% | -54* | i
CCOc1ccc(NC(=O)CN(C)C(=O)c2ccc3[nH]c4c(c3c2)CC(C)CC4)cc1OCC (centres undefined) | -23% | -6% | 13% | -3 | i
CNCc1c(OCc2ccccc2F)ccc2ccccc12 | ? | -41% | ? | . | i
COc1ccccc1N1CCN(C(=O)c2cc(C(C)(C)C)oc2C)CC1 | ? | 12% | -20% | -60* | i
CCc1cccc(NC(=O)c2c(N3CCCC3=O)c3cc(C)ccc3n2C)c1 | ? | -37% | -35% | . | i
CCCCN(C)CC(O)Cn1cc(/C=C/C(=O)c2cccs2)c2ccccc21 (centres undefined) | ? | -105% | -19% | -56* | i
COc1ccc(CNC(=O)CCc2c(C)nn(-c3ccc(N4CCCCC4)nn3)c2C)cc1 | -3% | -19% | . | . | .
COc1nnc(-c2ccc(N3CCCCC3)c(NC(=O)c3ccccc3Cl)c2)c2ccccc12 | ? | -6% | . | . | .
CCN(CC)C1Oc2cc3c(cc2C(c2cccc(OC)c2O)C1C)OCO3 (centres undefined) | ? | -3% | -24% | -25 | ?
CC1(C(=O)Nc2cccc3cccnc23)CCN1Cc1cccc2c1OCO2 (centres undefined) | ? | -49% | 6.3µM* | -23 | 14µM*
Cc1oc2ncn(CC(C)C)c(=O)c2c1C(=O)NC(C)c1ccccc1 (centres undefined) | 12% | -5% | -17% | . | ?
CCCCNC(=O)[C@@H]1CC=C[C@@H]2CCN(Cc3ccc(OC)c(OC)c3)C(=O)[C@@H]21 | -15% | -18% | . | . | .
SMILES | TGFb inhibitor | HepG2 tox | ATXN2 expr inh | IL-1B inflam inh | ATXN viability
Cc1ccc(/C=N/Nc2ccnc3cc(Cl)ccc23)c(C)c1 | ? | 14µM* | 35µM* | -77* | ?
O=[N+]([O-])c1cccc(CSc2ncnc3ccccc23)c1 | -19% | -55% | . | -61* | i
COc1ccc(CCC(=O)NCc2nc3cccnc3n2Cc2ccc(C)cc2)cc1 | . | -22% | . | . | .
CCNc1oc(-c2cccc3ccccc23)nc1C#N | -20% | -4% | 23% | -15 | ?
Nc1cccc2[nH]cnc12 | -18% | -9% | . | . | .
COc1ccc(Cc2ccc(NC(N)=O)cc2)cc1-c1cccc(Cl)c1 | . | . | 4% | . | .
CCOC(=O)CC(=O)CSc1nc2c(sc(=S)n2-c2ccc(OCC)cc2)c(=O)[nH]1 | ? | 4% | -23% | -53* | i
CS(=O)(=O)Nc1ccc(C2=NN(C(=O)C3CCCCC3)C(c3cccs3)C2)cc1 (centres undefined) | -13% | -19% | -23% | -59* | i
CC(C)(C)n1ncc2c(=O)n(Cc3ccc(SC(F)(F)F)cc3)cnc21 | 16µM* | -32% | . | . | .
C(=C\c1nc(N2CCCCCC2)c2ccccc2n1)/c1ccccc1 | 0% | -40% | ? | -93* | ?
Cc1ccc2nc(CSc3nc(C)ccc3C#N)[nH]c2c1 | -1% | -50% | 2.2µM* | ? | .
Cc1cnc2ccccc2c1C | -17% | -6% | . | . | .
CCOC(=O)c1cccc(Nc2c3c(nc4ccccc24)CCC3)c1 | ? | -40% | ? | . | ?
CC(=O)c1cccc(NC(=S)NCCC2=CCCCC2)c1 | ? | -21% | 2% | -16 | i
Cn1c(C(=O)N2CCN(c3ccc(Cl)cc3)CC2)cc2c(=O)[nH]c3ccccc3c21 | -11% | -28% | -20% | ? | i
CCOc1ccc(/C=N/NC(=O)C(O)c2ccccc2)c(O)c1 (centres undefined) | 0% | -8% | 32µM* | 95 | i
CCC(NC(=O)c1ccccc1NC(=O)c1ccco1)C(=O)NNC(=O)c1ccc(OC)cc1 (centres undefined) | -1% | 8% | . | -120* | i
Cc1cccc(-n2ncc3c(N4CCN(c5ccccc5)CC4)ncnc32)c1 | -15% | -8% | . | . | .
CCC1CSC(Nc2ccc(C(=O)/C=C/c3ccc(OC)c(OC)c3)cc2)=N1 (centres undefined) | ? | -13% | ? | -93* | .
COc1ccc2ccc3c(c2c1)N=CC1(O3)N(C)c2ccccc2C1(C)C (centres undefined) | 7.9µM* | -48% | -9% | -2 | i
Cc1c(C=O)c(C=O)c(C)n1Cc1ccccc1 | -14% | -70% | ? | -93* | .
CCN(CC)c1ccc(NS(=O)(=O)c2cc3[nH]c(=O)c(=O)[nH]c3cc2C)c(C)c1 | -26% | -18% | 4% | . | i
CCCn1cc(S(=O)(=O)c2ccccc2)c(=O)c2cc(OC)c(OC)cc21 | -1% | 0% | 26% | ? | i
Cc1ccc(CNc2nc(CN3CCNC(=O)C3)nc3ccccc23)o1 | . | . | . | . | i
CCC(Sc1nc2ccsc2c(=O)n1-c1ccc(Cl)c(C)c1)C(=O)NCc1ccco1 (centres undefined) | -18% | -17% | -9% | -71* | ?
C=CCC[C@@H](Cc1ccc(F)cc1)C(=O)OC[C@H](Cc1c[nH]c2ccccc12)NC(=O)[C@H](CC=C)CC(=O)NCCO | ? | -106% | ? | -57* | ?
